Results reported in the supplement of paper PMC6089552.
Out of some 3,200 compounds screened, about 300 (9.4%) showed activity. What follows is part of a selection rich in actives, with near analogues and random picks from the rest. Values without a mark were called inactive.

System: A673/TR/shEF
Assay: cell viability (LOESS-normalised, relative to median of negative controls) (log2 ratio); higher = more viable cells (less compound effect), active = hit call of the paper (over 3 MAD below the median)
Conditions: treatment time: 72 h
Procedure, shortened: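 Viability of A673/TR/shEF Ewing sarcoma cells was determined by CellTiter-Glo luminescence. The cells, at 1,500 per well in 384-well plates, were grown with or without doxycycline from 24 h before compound addition to switch on EWS-FLI1 shRNA knockdown, then exposed for three days to library compounds at two or more concentrations or to DMSO controls. Signals were LOESS-corrected plate by plate, normalised to the negative-control median and log2-transformed.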

[1] = 0.25 µM, library screen: screen1, EWS-FLI1 expression: high (no doxycycline)
[2] = 0.25 µM, library screen: screen1, EWS-FLI1 expression: low (doxycycline-induced shRNA knockdown)
[3] = 2.5 µM, library screen: screen1, EWS-FLI1 expression: high (no doxycycline)
[4] = 2.5 µM, library screen: screen1, EWS-FLI1 expression: low (doxycycline-induced shRNA knockdown)
[5] = 0.25 µM, library screen: screen2, EWS-FLI1 expression: high (no doxycycline)
[6] = 0.25 µM, library screen: screen2, EWS-FLI1 expression: low (doxycycline-induced shRNA knockdown)
[7] = 2.5 µM, library screen: screen2, EWS-FLI1 expression: high (no doxycycline)
[8] = 2.5 µM, library screen: screen2, EWS-FLI1 expression: low (doxycycline-induced shRNA knockdown)
[9] = 0.103 µM, library screen: screen3, EWS-FLI1 expression: high (no doxycycline)
[10] = 0.103 µM, library screen: screen3, EWS-FLI1 expression: low (doxycycline-induced shRNA knockdown)
[11] = 0.308 µM, library screen: screen3, EWS-FLI1 expression: high (no doxycycline)
[12] = 0.308 µM, library screen: screen3, EWS-FLI1 expression: low (doxycycline-induced shRNA knockdown)
[13] = 0.926 µM, library screen: screen3, EWS-FLI1 expression: high (no doxycycline)
[14] = 0.926 µM, library screen: screen3, EWS-FLI1 expression: low (doxycycline-induced shRNA knockdown)
[15] = 2.8 µM, library screen: screen3, EWS-FLI1 expression: high (no doxycycline)
[16] = 2.8 µM, library screen: screen3, EWS-FLI1 expression: low (doxycycline-induced shRNA knockdown)
[17] = 8.3 µM, library screen: screen3, EWS-FLI1 expression: high (no doxycycline)
[18] = 8.3 µM, library screen: screen3, EWS-FLI1 expression: low (doxycycline-induced shRNA knockdown)
[19] = 25 µM, library screen: screen3, EWS-FLI1 expression: high (no doxycycline)
[20] = 25 µM, library screen: screen3, EWS-FLI1 expression: low (doxycycline-induced shRNA knockdown)

For COc1cc([C@@H]2c3cc4c(cc3[C@H](OC(C)=O)[C@H]3COC(=O)[C@H]23)OCO4)cc(OC)c1OC, the “cell viability (log2)” value [1] was -3.77 (active), the “cell viability (log2)” value [2] was -0.983 (active) and the “cell viability (log2)” value [3] was -3.58 (active). For the same compound, the “cell viability (log2)” value [4] was -1.13 (active).
For CCCN(CCC)[C@@H]1CCc2c(F)ccc(O)c2C1, the “cell viability (log2)” value [5] was 0.13, the “cell viability (log2)” value [6] was 0.0763 and the “cell viability (log2)” value [7] was 0.181. For the same compound, the “cell viability (log2)” value [8] was 0.101.
O=C1NCN(c2ccccc2)C12CCN(CC1COc3ccccc3O1)CC2 (stereo not drawn) was tested, and the “cell viability (log2)” value [5] was 0.177, the “cell viability (log2)” value [6] was 0.0806 and the “cell viability (log2)” value [7] was 0.104. For the same compound, the “cell viability (log2)” value [8] was 0.0692.
With C/C=C(\C)C(=O)O[C@H]1C[C@@H](OC(C)=O)[C@@]2(C(=O)OC)CO[C@H]3[C@@H](O)[C@@](C)([C@]45O[C@@]4(C)[C@H]4C[C@@H]5O[C@@H]5OC=C[C@@]54O)[C@H]4[C@]1(CO[C@]4(O)C(=O)OC)[C@@H]32 the “cell viability (log2)” value [1] was 0.103, the “cell viability (log2)” value [2] was 0.0233 and the “cell viability (log2)” value [3] was 0.139. The “cell viability (log2)” value [4] was -0.02.
In the case of Cc1cccc(C)c1NC(=O)CN1CCCC1=O, the “cell viability (log2)” value [9] was 0.119, the “cell viability (log2)” value [10] was -0.000586 and the “cell viability (log2)” value [11] was 0.107. For the same compound, the “cell viability (log2)” value [12] was 0.118, the “cell viability (log2)” value [13] was 0.135 and the “cell viability (log2)” value [14] was 0.0891. For the same compound, the “cell viability (log2)” value [15] was 0.156, the “cell viability (log2)” value [16] was 0.0751 and the “cell viability (log2)” value [17] was 0.15. The “cell viability (log2)” value [18] was 0.0489, the “cell viability (log2)” value [19] was 0.154 and the “cell viability (log2)” value [20] was 0.0876.
With O=c1ccc2cc(O[C@@H]3OC(CO)[C@@H](O)C(O)C3O)c(O)cc2o1 (stereo partly drawn) the “cell viability (log2)” value [1] was 0.0986, the “cell viability (log2)” value [2] was -0.0879 and the “cell viability (log2)” value [3] was 0.201. The “cell viability (log2)” value [4] was 0.107.
With CC(C)N(C(=O)SCC(Cl)=C(Cl)Cl)C(C)C the “cell viability (log2)” value [1] was 0.0806, the “cell viability (log2)” value [2] was 0.0889 and the “cell viability (log2)” value [3] was -0.00898. The “cell viability (log2)” value [4] was 0.0996.
With CC1=C2C[C@H]3[C@@H](CC=C4C[C@@H](O)CC[C@@]43C)[C@@H]2CC[C@]12O[C@@H]1C[C@H](C)CN[C@H]1[C@H]2C the “cell viability (log2)” value [9] was 0.00521, the “cell viability (log2)” value [10] was 0.0036 and the “cell viability (log2)” value [11] was 0.012. The “cell viability (log2)” value [12] was 0.0389, the “cell viability (log2)” value [13] was -0.00313 and the “cell viability (log2)” value [14] was 0.0472. The “cell viability (log2)” value [15] was 0.0157, the “cell viability (log2)” value [16] was 0.0183 and the “cell viability (log2)” value [17] was -0.0322. The “cell viability (log2)” value [18] was 0.102, the “cell viability (log2)” value [19] was -0.00963 and the “cell viability (log2)” value [20] was 0.053.
In the case of Cc1cccc(CN2CCN(Cc3ccc(F)cc3)CC2)c1, the “cell viability (log2)” value [1] was 0.0688, the “cell viability (log2)” value [2] was 0.0518 and the “cell viability (log2)” value [3] was 0.143. The “cell viability (log2)” value [4] was 0.0989.
In the case of C[C@H]1OC[C@@H](C[N+](C)(C)C)O1, the “cell viability (log2)” value [5] was 0.185, the “cell viability (log2)” value [6] was 0.123 and the “cell viability (log2)” value [7] was 0.146. The “cell viability (log2)” value [8] was 0.0964.
In the case of C[C@H]1O[C@@H](C[N+](C)(C)C)CS1, the “cell viability (log2)” value [5] was 0.209, the “cell viability (log2)” value [6] was 0.0237 and the “cell viability (log2)” value [7] was -0.0233. For the same compound, the “cell viability (log2)” value [8] was 0.035.
In the case of O=C(OC1CC2CCC(C1)[N+]21CCCC1)C(O)(c1ccccc1)c1ccccc1 (stereo not drawn), the “cell viability (log2)” value [9] was 0.0271, the “cell viability (log2)” value [10] was 0.0529 and the “cell viability (log2)” value [11] was 0.0379. The “cell viability (log2)” value [12] was 0.0384, the “cell viability (log2)” value [13] was -0.0177 and the “cell viability (log2)” value [14] was 0.0427. The “cell viability (log2)” value [15] was 0.0921, the “cell viability (log2)” value [16] was 0.0957 and the “cell viability (log2)” value [17] was 0.022. The “cell viability (log2)” value [18] was 0.0679, the “cell viability (log2)” value [19] was 0.0665 and the “cell viability (log2)” value [20] was 0.0295.
C=C1[C@H]2CCC3[C@@](CC[C@@H]4[C@H](C(=O)O)C[C@@H](O[C@H]5O[C@H](CO)[C@@H](OS(=O)(=O)O)[C@H](OS(=O)(=O)O)[C@H]5OC(=O)CC(C)C)C[C@@]34C)(C2)[C@H]1O (stereo partly drawn) was tested, and the “cell viability (log2)” value [1] was 0.138, the “cell viability (log2)” value [2] was 0.098 and the “cell viability (log2)” value [3] was 0.0683. The “cell viability (log2)” value [4] was 0.0267.
For COc1nc(NC(C)C)nc(NC(C)C)n1, the “cell viability (log2)” value [1] was -0.00161, the “cell viability (log2)” value [2] was 0.0381 and the “cell viability (log2)” value [3] was 0.104. For the same compound, the “cell viability (log2)” value [4] was 0.186.
For COC(=O)/C=C(\C)OP(=O)(OC)OC, the “cell viability (log2)” value [1] was -0.00893, the “cell viability (log2)” value [2] was -0.0133 and the “cell viability (log2)” value [3] was 0.034. For the same compound, the “cell viability (log2)” value [4] was 0.0603.
CCC(C)C(OC(C)=O)C(=O)O[C@H]1[C@H](O)C2[C@@]3(C)C=CC(=O)C(C)(C)C3C[C@@H](OC(=O)C(O)C(C)C)[C@@]2(C)[C@@]23O[C@@H]2C[C@@H](c2ccoc2)[C@]13C (stereo partly drawn) was tested, and the “cell viability (log2)” value [1] was 0.0564, the “cell viability (log2)” value [2] was 0.0957 and the “cell viability (log2)” value [3] was 0.0934. For the same compound, the “cell viability (log2)” value [4] was 0.141.
For CN(C)[C@@H]1C(=O)C(C(N)=O)=C(O)[C@@]2(O)C(=O)C3=C(O)c4c(O)cccc4[C@@](C)(O)[C@H]3C[C@@H]12, the “cell viability (log2)” value [1] was -0.127 (active), the “cell viability (log2)” value [2] was 0.111 and the “cell viability (log2)” value [3] was -0.0332. The “cell viability (log2)” value [4] was 0.155.
In the case of CN(C)[C@@H]1C(=O)C(C(N)=O)=C(O)[C@@]2(O)C(=O)C3=C(O)c4c(O)cccc4[C@@](C)(O)[C@H]3[C@H](O)[C@@H]12, the “cell viability (log2)” value [9] was 0.0702, the “cell viability (log2)” value [10] was 0.0143 and the “cell viability (log2)” value [1] was 0.0991. For the same compound, the “cell viability (log2)” value [2] was 0.163, the “cell viability (log2)” value [11] was 0.0382 and the “cell viability (log2)” value [12] was 0.159. For the same compound, the “cell viability (log2)” value [13] was 0.119, the “cell viability (log2)” value [14] was 0.101 and the “cell viability (log2)” value [3] was 0.158. For the same compound, the “cell viability (log2)” value [4] was 0.172, the “cell viability (log2)” value [15] was 0.158 and the “cell viability (log2)” value [16] was 0.126. The “cell viability (log2)” value [17] was 0.103, the “cell viability (log2)” value [18] was 0.0656 and the “cell viability (log2)” value [19] was 0.0616. The “cell viability (log2)” value [20] was 0.0848.
